# Several values for one entry are separate records, joined by “and”; a condition that tells them apart may be missing. Equal entries are not always repeated. The whole screen tested about 220,000 compounds, of which about 16,000 (7.3%) were called active. Entries that show only a call come without a potency. Roughly 25% stayed inconclusive and do not appear here. The sample holds actives, similar compounds and a random draw of the others, so the mix is not that of the screen. Calls come from the whole dose curve; as a rule, active = well fitted inhibition curve with a large enough effect (not every such curve was filed as active); inconclusive = small, poorly fitted or top-dose-only effect, or another doubt; inactive = no such curve, though single readings can be large or run the other way. Some compounds were tested as several samples or in several runs, with calls that do not always agree.
# Target: Aldehyde dehydrogenase 1A1 (Homo sapiens) (UniProt P00352)
# Sequence (P00352 whole entry, looked up): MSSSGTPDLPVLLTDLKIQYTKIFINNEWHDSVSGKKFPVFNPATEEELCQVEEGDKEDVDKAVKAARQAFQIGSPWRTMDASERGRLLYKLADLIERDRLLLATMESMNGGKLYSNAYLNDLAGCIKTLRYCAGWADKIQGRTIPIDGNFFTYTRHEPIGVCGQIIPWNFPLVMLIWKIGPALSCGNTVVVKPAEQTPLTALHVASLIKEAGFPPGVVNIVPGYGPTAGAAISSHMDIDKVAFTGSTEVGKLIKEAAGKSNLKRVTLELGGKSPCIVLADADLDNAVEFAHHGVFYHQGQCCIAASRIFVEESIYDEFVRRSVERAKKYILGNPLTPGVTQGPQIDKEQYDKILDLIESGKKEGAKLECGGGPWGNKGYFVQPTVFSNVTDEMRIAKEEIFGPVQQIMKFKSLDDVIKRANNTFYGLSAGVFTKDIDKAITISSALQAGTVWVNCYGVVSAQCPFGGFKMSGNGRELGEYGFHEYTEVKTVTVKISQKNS
# Test: qHTS Assay for Inhibitors of Aldehyde Dehydrogenase 1 (ALDH1A1)
# Details: Purified ALDH1A1, NADH fluorescence, propionaldehyde substrate; series mostly up to 75.3 µM
# Potency is the fitted concentration of half-maximal effect.
row,SMILES,Potency
1,C=CCOC(=O)NC(c1ccc(F)c(F)c1)C(C(=O)COC)C(=O)OC (centres undefined),inactive
2,CCC1CCCCN1CCNS(=O)(=O)c1ccc2c(c1)CCN2C(C)=O (centres undefined),inactive
3,Cc1ccc(-c2cccc([C@H]3[C@@H]4C=CC[C@@H](C)[C@@H]4C(=O)N3Cc3ccccc3)c2)cc1,inactive
4,O=S(=O)(NC1CC1)c1ccc2c3c(cccc13)CC2,inactive
5,O=C1COc2ccc(C(=O)COC(=O)C3CC(O)CN3S(=O)(=O)c3ccc(Cl)cc3)cc2N1 (centres undefined),5.01 µM (active)
6,COc1ccc(-c2c(C)cc3oc(=O)cc(-c4ccccc4)c3c2C)cc1C=O,0.126 µM (active)
7,CC(NC(=O)Nc1ccc2c(c1)OCO2)c1ccncc1 (centres undefined),inactive
8,CCOc1ccc(C(=O)Nc2cccc(-c3ccc4nncn4n3)c2)cc1,inactive
9,COC(=O)c1cc(C(=O)OC)cc(N2C(=O)CC(N3CCN(c4ccccc4)CC3)C2=O)c1 (centres undefined),31.6 µM (active)
10,CCc1ccc(Oc2nc([N+](=O)[O-])nn2C)cc1,inactive
11,COc1ccc(C)cc1NC(=O)CCC(=O)Nc1nnc(C(F)(F)F)s1,inactive
12,O=C(NCc1ccco1)C1CCCN(S(=O)(=O)c2ccccc2)C1 (centres undefined),inactive
13,COC(=O)C(C)C1Sc2ccccc2NC1=O (centres undefined),inactive
14,Cc1ccc(N(NC(=O)C(C)(C)O)C(=O)c2ccccc2)cc1C,inactive
15,Cc1ccc(NC(=O)C2(N3CCC3=O)CCCCC2)cc1,inactive
16,COCCCNC(=O)/C=C/c1ccc(OCc2c(F)cccc2Cl)cc1,inactive
17,CSc1nnc2c(n1)OC(c1cn(C)c3ccccc13)N(C(C)=O)c1ccccc1-2 (centres undefined),3.98 µM (active)
18,N#Cc1cnn2cc(CCN3CCOCC3)c(-c3ccc(F)cc3)nc12,inactive
19,COC(=O)[C@H](C)[C@H]1C[C@]1(C)[C@H](NC(=O)OCc1ccccc1)c1ccccc1,inactive and 22.4 µM (active)
20,Cc1ccc(-n2cc(CN(C)Cc3nccn3C)c(-c3cccc(C)c3)n2)cc1,inactive
21,CCO[C@H]1OC(C(=O)N2CCN(Cc3ccccc3)CC2)=C[C@@H](c2cn(C(C)=O)c3ccccc23)[C@@H]1CCCO,inactive
22,CCOc1ccccc1C(=O)NCc1ccco1,inactive
23,COc1cccc(C2/C(=C(/O)c3ccncc3)C(=O)C(=O)N2CCCN(C)C)c1 (centres undefined),inactive
24,CS(=O)(=O)N1CCC(C(=O)N2CCN(c3ccccc3)CC2)CC1,inactive
25,CC(=O)Nc1cccc(-c2nc3ccccc3s2)c1C,inactive
26,NC(=O)Cc1ccc2sc(-c3ccccc3)nc2c1,inactive
27,CC1=C(C(=O)OC2CCCCC2)C(c2cccnc2)n2ncnc2N1 (centres undefined),20 µM (active)
28,COC(=O)c1sc(=S)n(-c2ccc(Cl)cc2)c1C,inactive
29,CCOc1ccccc1Nc1ccc(C(=O)O)cc1[N+](=O)[O-],inactive

# Source: PubChem BioAssay AID1030 (National Center for Advancing Translational Sciences (NCATS), 2008)
